Among the data in PubChem BioAssay (EPA / NIEHS) are outcome and AC50 values, retold here.

Holding throughout (settings): primary human HUVEC with PBMC; actives raise or lower the signal
Experiment [1] in a line: BSK_LPS_PGE2: BioMAP Diversity Plus: LPS Assay for Prostaglandin E2 (PGE2) Biomarker Activity (AID 2283082). The method, boiled down: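 PGE2 release measured by ELISA in an LPS-activated co-culture of human umbilical vein endothelial cells and peripheral blood mononuclear cells, read at 24 h post-dosing. DMSO served as baseline for bidirectional curve fitting.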
Read-out in experiment [2]: Macrophage colony-stimulating factor (MCSF), CSF1 (gene 1435)
Nature of the experiment: BSK_LPS_MCSF: BioMAP Diversity Plus: LPS Assay for Macrophage colony-stimulating factor (MCSF) Biomarker Activity (AID 2283083). The method, boiled down: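 ELISA readout of M-CSF after 24 h compound exposure in a human endothelial/PBMC co-culture. Activity, in either direction, is fitted relative to DMSO vehicle.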

Read-out in experiment [3]: Tissue Factor, F3 (gene 2152)
Nature of the experiment: BSK_LPS_TissueFactor: BioMAP Diversity Plus: LPS Assay for Tissue Factor Biomarker Activity (AID 2283084). The method, boiled down:
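ELISA signal for cell-surface Tissue Factor (CD142) was read 24 h after compound dosing of an LPS-stimulated human endothelial–PBMC primary co-culture. Gain or loss of signal was scored relative to DMSO.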

Read-out in experiment [4]: Tumor necrosis factor (Homo sapiens) (UniProt P01375)
Nature of the experiment: BSK_LPS_TNFa: BioMAP Diversity Plus: LPS Assay for Tumour Necrosis Factor alpha (TNFa) Biomarker Activity (AID 2283085).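 For AC50: TNFa protein level quantified by ELISA in the co-culture.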 In outline: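 TNFa was quantified by ELISA in LPS-activated co-cultures of human endothelial cells and PBMC, 24 h post-dosing. Both increases and decreases versus DMSO were fitted.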

Read-out in experiment [5]: CD38, CD38 (gene 952)
Nature of the experiment: BSK_SAg_CD38: BioMAP Diversity Plus: SAg Assay for CD38 Biomarker Activity (AID 2283087). The method, boiled down:
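CD38 quantified by ELISA (fluorescence) in a superantigen-activated endothelial cell–PBMC co-culture at 24 h post-dose. Activity fitted in both directions relative to DMSO; parallel SRB and Alamar Blue cytotoxicity read-outs.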

Read-out in experiment [6]: CD40, CD40 (gene 958)
The experiment in a line: BSK_SAg_CD40: BioMAP Diversity Plus: SAg Assay for CD40 Biomarker Activity (AID 2283088). In outline: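 Compounds were dosed onto a human primary endothelial–PBMC co-culture, and after 24 h CD40 was quantified by ELISA using a fluorescence signal. Activity in either direction was fitted relative to DMSO.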

Read-out in experiment [7]: CD69, CD69 (gene 969)
Nature of the experiment: BSK_SAg_CD69: BioMAP Diversity Plus: SAg Assay for CD69 Biomarker Activity (AID 2283089).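 For AC50: cell surface CD69 protein quantified by ELISA with fluorescence detection.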 The method, boiled down:
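Primary human vascular co-culture (umbilical vein endothelium with peripheral blood mononuclear cells) exposed to test chemical for 24 h. CD69 levels quantified by fluorescence ELISA; DMSO served as negative control for bidirectional fitting.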

Read-out in experiment [8]: Monocyte Chemoattractant Protein-1 (MCP1), CCL2 (gene 6347)
Nature of the experiment: BSK_SAg_MCP1: BioMAP Diversity Plus: SAg Assay for Monocyte Chemoattractant Protein-1 (MCP1) Biomarker Activity (AID 2283090). In outline:
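Values derive from bidirectional fitting of ELISA-measured MCP1 against DMSO controls. Readings were taken 24 h after dosing human vascular endothelial cells co-cultured with peripheral blood mononuclear cells under superantigen stimulation.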

Read-out in experiment [9]: E-selectin (Homo sapiens) (UniProt P16581)
Nature of the experiment: BSK_SAg_Eselectin: BioMAP Diversity Plus: SAg Assay for Eselectin Biomarker Activity (AID 2283091). The method, boiled down: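 Co-culture: HUVEC + PBMC. Dose compound; 24 h. ELISA for E-selectin. Bidirectional fit vs DMSO.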

Activity calls are given as the source filed them. Rule for the calls: active = hit-call score of the fitted dose curve at least 0.9, where 1 is the maximum; inactive = score below 0.9.

Chain of Tumor necrosis factor (Homo sapiens) (P01375 whole entry, looked up): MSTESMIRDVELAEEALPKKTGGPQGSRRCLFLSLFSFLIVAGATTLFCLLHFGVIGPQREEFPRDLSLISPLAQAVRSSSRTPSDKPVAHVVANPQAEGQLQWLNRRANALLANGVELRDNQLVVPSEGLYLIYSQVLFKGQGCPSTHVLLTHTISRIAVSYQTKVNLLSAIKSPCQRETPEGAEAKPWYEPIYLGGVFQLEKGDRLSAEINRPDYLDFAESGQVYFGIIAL
Chain of E-selectin (Homo sapiens) (P16581 whole entry, looked up): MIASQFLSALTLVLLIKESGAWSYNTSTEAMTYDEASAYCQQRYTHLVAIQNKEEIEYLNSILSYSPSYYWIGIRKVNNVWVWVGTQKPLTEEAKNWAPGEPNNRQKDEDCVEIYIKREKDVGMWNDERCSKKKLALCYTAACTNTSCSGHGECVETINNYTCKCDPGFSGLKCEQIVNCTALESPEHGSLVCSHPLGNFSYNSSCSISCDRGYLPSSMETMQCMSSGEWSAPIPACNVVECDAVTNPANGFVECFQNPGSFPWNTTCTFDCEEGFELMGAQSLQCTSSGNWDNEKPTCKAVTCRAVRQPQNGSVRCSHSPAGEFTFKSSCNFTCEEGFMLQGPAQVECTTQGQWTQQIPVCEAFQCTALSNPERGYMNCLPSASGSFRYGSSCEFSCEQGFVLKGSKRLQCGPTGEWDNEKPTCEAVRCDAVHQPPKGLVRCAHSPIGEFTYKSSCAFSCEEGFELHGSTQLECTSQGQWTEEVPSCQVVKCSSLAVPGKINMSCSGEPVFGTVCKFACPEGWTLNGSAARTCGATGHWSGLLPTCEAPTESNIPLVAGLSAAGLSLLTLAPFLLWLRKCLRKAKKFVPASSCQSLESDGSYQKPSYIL

One may read the AC50 as the midpoint of the concentration-response curve, whichever way the signal moves. Take `CC(=O)CC(c1ccccc1)c1c(O)c2ccccc2oc1=O` (centres undefined): the result in experiment [1], in [2], in experiment [3], in experiment [5], in experiment [6] and in experiment [7] was inactive. For the same compound, the outcome in [8] and in [9] was inactive. Moreover, in experiment [4], the half-maximal activity concentration (AC50) was 0.711 µM (active).

On to `CC(C)(C)c1ccccc1`, for which the result in experiment [1], in [2], in [3], in [4], in experiment [5] and in [7] was inactive. Further, the result in experiment [8] and in experiment [9] was inactive.

On to `CC(C)c1cccc(C(C)C)c1NC(=O)NS(=O)(=O)c1cc(C(C)(C)O)co1`, for which the AC50 in [1] is 1.04 µM (active). In addition, the outcome in [2], in [3], in [4], in experiment [5], in experiment [7] and in experiment [8] was inactive. Further, the outcome in experiment [9] was inactive.

For `COc1ccc(OC(F)(F)F)cc1CN[C@H]1CCCN[C@H]1c1ccccc1`, the outcome in [1], in experiment [2], in [3], in experiment [4], in experiment [5] and in [8] was inactive. Further, the outcome in experiment [9] was inactive. The half-maximal activity concentration (AC50) in [7] is 20 µM (active).

Turning to `Cc1cc(Cc2ccc(N)c(C)c2)ccc1N`, the result in experiment [1], in experiment [3], in experiment [4], in [5], in experiment [6] and in experiment [7] was inactive. Also, the result in experiment [8] was inactive. The AC50 in experiment [9] was 5.1 µM (active).

Consider `S=c1[nH]c2ccccc2s1`, for which the half-maximal activity concentration (AC50) in experiment [1] is 12.9 µM (active); in experiment [3] it was 2.23 µM (active). For the same compound, the result in experiment [2], in [4], in [5], in experiment [7], in experiment [8] and in experiment [9] was inactive.

For the compound `NC(=Nc1ccccc1)Nc1ccccc1`, the result in experiment [1], in [3], in experiment [4], in [5], in [7] and in experiment [8] was inactive. Besides, the concentration at half-maximal activity (AC50) in experiment [2] is 5.45 µM (active).

`O=Cc1ccccc1C=O`: the outcome in [1], in [2], in [3], in experiment [5], in experiment [7] and in experiment [8] was inactive. Moreover, the result in experiment [9] was inactive. For the same compound, the concentration at half-maximal activity (AC50) in experiment [4] is 1.53 µM (active).

As for `O=C(O)c1cccnc1`, the outcome in [1], in experiment [2], in [3], in experiment [4], in [5] and in experiment [6] was inactive. For the same compound, the outcome in experiment [7], in experiment [8] and in experiment [9] was inactive.

In the case of `C/C=C/C=C/C(=O)O`, the outcome in experiment [1], in experiment [2], in experiment [3], in experiment [4], in experiment [5] and in experiment [7] was inactive. Also, the outcome in [8] and in [9] was inactive.

As for `CC(=O)OC1CC(C)OC(C)O1` (centres undefined), the result in experiment [1], in experiment [2], in [3], in experiment [4], in [5] and in experiment [7] was inactive. Also, the outcome in experiment [8] and in experiment [9] was inactive.

As for `CC(=O)O`, the result in experiment [1], in experiment [2], in [3], in experiment [4], in [5] and in [7] was inactive. The outcome in [8] and in [9] was inactive.

In the case of `O=C1OC(c2ccc(O)cc2)(c2ccc(O)cc2)c2ccccc21`, the result in experiment [1] and in experiment [3] was inactive. The AC50 in [2] is 31.1 µM (active); in [4], 20 µM (active); in experiment [5], 28.7 µM (active); in [7] it was 20 µM (active); in [8], 23 µM (active); in experiment [9], 23.8 µM (active).

On to `CC1(C)C(=O)NC(=O)N1CO`, for which the AC50 in [1] was 0.749 µM (active). Also, the outcome in [2], in experiment [3], in experiment [4], in [5], in [7] and in experiment [8] was inactive. Moreover, in [9], the result was inactive.

For `CO[C@@H]1COCC[C@@H]1N[C@@H]1CC[C@@](C(=O)N2CCc3ncc(C(F)(F)F)cc3C2)(C(C)C)C1`, the result in [1], in [2], in experiment [3], in experiment [4], in [5] and in experiment [7] was inactive. Moreover, the outcome in [8] and in [9] was inactive.

On to `OCC(O)CO`, for which the result in experiment [1], in [2], in [3], in experiment [4], in experiment [5] and in [6] was inactive. The outcome in experiment [7], in experiment [8] and in experiment [9] was inactive.

Take `CCCCC(CC)CO` (centres undefined): the result in experiment [1], in experiment [2], in [3], in [4], in [5] and in [7] was inactive. Besides, the result in experiment [8] and in experiment [9] was inactive.

Turning to `c1ccc2occc2c1`, the outcome in experiment [1], in [2], in [3], in experiment [4], in experiment [5] and in experiment [7] was inactive. In addition, the outcome in [8] and in experiment [9] was inactive.

Regarding `CCc1nc(N)nc(N)c1-c1ccc(Cl)cc1`, the outcome in [1], in experiment [2], in experiment [3], in experiment [4], in experiment [5] and in experiment [6] was inactive. The outcome in experiment [7], in experiment [8] and in experiment [9] was inactive.

As to `CS(=O)(=O)c1ccc([C@@H](C[C@H]2CCC(=O)C2)C(=O)Nc2cnccn2)cc1Cl`, the result in [1], in experiment [2], in experiment [3], in experiment [4], in experiment [5] and in experiment [6] was inactive. The result in experiment [7], in [8] and in experiment [9] was inactive.

As for `Cc1ccc(C(C)(C)C)c(O)c1`, in [1], the half-maximal activity concentration (AC50) was 3.09 µM (active). The result in [2], in experiment [3], in experiment [4], in experiment [5], in [6] and in experiment [7] was inactive. In addition, the outcome in [8] and in experiment [9] was inactive.

Regarding `C=CCc1ccc(OC)c(OC)c1`, the outcome in [1], in [2], in experiment [3], in experiment [5], in [6] and in [7] was inactive. Besides, the outcome in experiment [8] and in experiment [9] was inactive. For the same compound, in experiment [4], the AC50 is 11 µM (active).

`CCCCCCC(CCCCCCCCCCC(=O)OCC(COC(C)=O)OC(C)=O)OC(C)=O` (centres undefined): the outcome in experiment [1], in experiment [2], in experiment [3], in [4], in experiment [5] and in [7] was inactive. In addition, the outcome in experiment [8] and in experiment [9] was inactive.

Turning to `CCCCOC(=O)CCCCC(=O)OCCCC`, the result in experiment [1], in [2], in [3], in experiment [4], in experiment [5] and in experiment [6] was inactive. In addition, the result in experiment [7], in experiment [8] and in [9] was inactive.
